Paper PMC4552634, “A New Set of Chemical Starting Points with Plasmodium falciparum Transmission-Blocking Potential for Antimalarial Drug Discovery” (PLoS ONE, 2015)
About 3,200 (25%) of roughly 13,000 compounds showed an effect of 50% or more. The list shows a part of the results.

What follows are molecules tested on P. falciparum stage V gametocytes. Settings: 48 h, 5 µM; inhibitor.
Parameters: BacTiter-Glo ATP luminescence viability of purified stage V gametocytes in 384-well plates, per cent inhibition versus DMSO

SMILES	% Inhibition
COc1ccc2nc3cc(Cl)ccc3c(Nc3ccc(Sc4ccc(Nc5c6ccc(Cl)cc6nc6ccc(OC)cc56)cc4)cc3)c2c1.Cl [TCMDC-137673]	-84.83%
Cc1[nH]c2c(NCc3ccc(F)cc3)nccc2c1C [TCMDC-132310]	15.19%
CC(=O)Nc1ccc(C(=O)Nc2cccc(-c3ccc(-c4nc5ccc(F)cc5[nH]4)cc3)c2)cn1 [TCMDC-136826]	-35.51%
O=C1CCCN1CCCNCc1cccc(-c2ccc(-c3nc4ccc(C(F)(F)F)cc4[nH]3)cc2)c1 [TCMDC-132761]	-39.05%
Cc1ccc2nc(-c3ccccc3Nc3ccnc4cc(-c5nccs5)ccc34)[nH]c2c1 [TCMDC-138345]	108.2%
COc1ccc2nc(C)cc(N/N=C/C=C/c3ccccc3)c2c1 [TCMDC-142095]	88.89%
O=C(CC(=O)Nc1cc(Cl)cc(Cl)c1)Nc1cc(Cl)cc(Cl)c1 [TCMDC-124303]	1.845%
CC1(C)N=C(N)N=C(N)N1OCCCCCOc1ccccc1 [TCMDC-131319]	-2.033%
CCCNCc1c(O)ccc2c(CNCCC)c(O)ccc12 [TCMDC-137593]	-47.95%
Cc1csc(-c2nc(NCCc3c(C)noc3C)ncc2-c2ccsc2)n1 [TCMDC-125354]	34.89%
CCOC(=O)c1ccc2nc(-c3ccc(C(=O)NC4CCN(Cc5ccccc5)CC4)s3)[nH]c2c1 [TCMDC-140575]	-23.22%
c1ccc2c(NCCCCCCCCNc3ccnc4ccccc34)ccnc2c1 [TCMDC-137751]	124.8%
CS(=O)(=O)NCCCNCc1ccc(-c2ccc(-c3nc4cc(F)ccc4[nH]3)cc2)cc1.O=C(O)C(F)(F)F [TCMDC-133081]	-74.36%
COc1ccc2ncc(C#N)c(CCN3C[C@H](CNCc4ccccc4)[C@H](O)C3)c2n1 [TCMDC-136369]	48.08%
COc1ccc(-c2cncc3ccc(C(=O)NCCCn4ccnc4)nc23)cc1 [TCMDC-125412]	77.43%
Clc1ccccc1CN1CCC(NCc2cccc(-n3ccnc3)c2)CC1 [TCMDC-141672]	86.45%
CCOc1cc(C(=O)NC2CC(C)(C)N(C)C(C)(C)C2)ccc1-c1nc2cc(Cl)c(Cl)cc2[nH]1 [TCMDC-140058]	24.71%
Cn1nccc1C(=O)NCCNCc1cccc(-c2cccc(-c3nc4cc(F)ccc4[nH]3)c2)c1.O=C(O)C(F)(F)F [TCMDC-133020]	-34.05%
COc1cc2c(cc1C=CC(=O)N1CCN(Cc3nc4sc(C)c(C)c4c(=O)[nH]3)CC1)OC(C)C2 (stereo not drawn) [TCMDC-132412]	-4.453%
NCC(=O)c1cc2c(cc1N)OCCO2 [TCMDC-131879]	-22.77%
Cc1cccc2nc(-c3ccc(-c4cccc(NC(=O)CCc5c[nH]cn5)c4)s3)[nH]c12 [TCMDC-132161]	5.175%
O=C(Nc1ccc(OC2CCN(Cc3ccc(F)cc3)C2)cc1)c1ccco1 (stereo not drawn) [TCMDC-133758]	44.14%
